Measurements published in PubChem BioAssay (NCI).
Compounds without any hit were thinned out: in the full panel of roughly 83,000, 20% have a hit.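 Results are percent growth after 48 hours of single-concentration exposure. 100 means growth as in untreated cells, lower positive values show inhibition; negative values down to -100 show cell death.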 Calls of active or inactive are those of the source. How the source made its calls: active means growth percent below 10; inactive means the rest.

Test system: A549/ATCC NSCLC
Assay: NCI-60 one-dose screen, 48 h (100 = growth as untreated, 0 = no growth, -100 = all killed)
Conditions: 10 µM unless noted

Compound | growth
CS(=O)(=O)c1ccc(/C(=N/NC(N)=S)c2ccc(F)cc2)cc1 | 108% (inactive)
CC1(C)CC[C@]2(CO)CC[C@]3(C)C(=CC[C@@H]4[C@@]5(C)CCNCC(C)(C)[C@@H]5CC[C@]43C)[C@@H]2C1 | 85.6% (inactive)
C=C(CNCCc1ccc(O)cc1)[C@@H]1CC[C@]2(CO)CC[C@]3(C)[C@H](CC[C@@H]4[C@@]5(C)CCC(N)C(C)(C)[C@@H]5CC[C@]43C)[C@@H]12 (stereo not given in full) | -66.6% (active)
C(=N\Nc1nnc2n1N=C(c1ccccc1)CS2)/c1ccc(OCc2ccccc2)cc1 | 91.1% (inactive)
O=C(/C=C\c1ccc(O)c(O)c1)c1ccccc1O | 55.7% (inactive)
COc1ccc(/C=C2/CCc3cc4ccc(OC)cc4[o+]c32)c(O)c1 | 94.9% (inactive)
Cc1ccc(-c2nnc(SCc3nc(N)nc(Nc4ccccc4F)n3)n2-c2ccccc2)cc1 | 88.7% (inactive)
O=C(Nc1cccc(Cl)c1)Oc1c(Cl)c(Cl)c(Cl)c(Cl)c1Cl | 96.8% (inactive)
COc1ccc(-c2csc(NC(=O)CSc3nc(C)cc(=O)[nH]3)n2)cc1 | 104% (inactive)
Cc1c(C)c2c(c(C)c1OC(=O)CCC(=O)[O-])CCC(C)(CCCCCCCCCCC[P+](c1ccccc1)(c1ccccc1)c1ccccc1)O2 (stereo not given) | -2.64% (active)
CCN(CC)CCCNC(=O)c1c2c(n3ccccc13)C(=O)c1ncccc1C2=O | -65.3% (active)
O=C(/C=C/c1ccc([N+](=O)[O-])cc1)c1cccc(Nc2nc(Nc3ccccc3)nc(Nc3ccccc3)n2)c1 | 72.7% (inactive)
CN1CC(c2ccccc2)C(C(=O)c2ccc(Br)cc2)C12C(=O)Nc1ccccc12 (stereo not given) | 92.2% (inactive)
COCCNC(=O)Cc1cc(-c2ccc(Cl)cc2)n(-c2ccccc2)c1C | 82.1% (inactive)
CNc1nc2ncc(-c3c(C)noc3C)cc2n1Cc1ccccc1 | 54.4% (inactive)
CC1(C)CC[C@]2(CO)CC[C@]3(C)[C@H](CC[C@@H]4[C@@]5(C)CC[C@H](O)C(C)(C)[C@@H]5CC[C@]43C)[C@H]2[C@H]1O | 56.8% (inactive)
COC(=O)[C@@H](Cc1c[nH]c2ccccc12)NC[C@@H](O)CN1C(=O)/C(=C\c2cc(OC)c(OC)c(OC)c2)c2ccccc21 | 67.2% (inactive)
CCc1ccc(Cc2cnc(NC(=O)c3cc(C)oc3C)s2)cc1 | 34.7% (inactive)
CN1CCN(CC(=O)N(C)c2ccc(N=C(c3ccccc3)c3c(O)[nH]c4ccc([N+](=O)[O-])cc34)cc2)CC1 | 46.7% (inactive)
COc1cc2c(c(OC)c1OC)CCC(c1cccc(NC(=O)c3cccc(Cl)c3)c1)O2 (stereo not given) | 85% (inactive)

Compound | growth
O=C1C2C(c3cccs3)C=C(c3ccc(Cl)cc3)N2C(=S)N1c1ccccc1 (stereo not given) | 101% (inactive)
CCN1CCN(c2cc(C(=O)Nc3cccc(Nc4ccc5c(OC)cccc5n4)c3)cc(C(F)(F)F)c2)CC1 | 21.1% (inactive)
CCCNNC(=O)c1ccc(CNC(=O)/C=C/c2ccccc2)cc1 | 34.8% [2.5 µM] (inactive)
CC(=O)Oc1ccccc1C(=O)N(Cc1ccc2c(Cl)cc(Cl)c(O)c2n1)c1ccccc1 | 29.2% (inactive)
CN(C)c1ccc(/C=N/NC(=O)CSc2nc3sc4c(c3c(=O)n2-c2ccccc2)CCCCC4)cc1 | 6.63% (active)
N#Cc1nn(-c2ccccn2)c(N)c1C#N | 97.5% (inactive)
CC(Cc1cccc2ccccc12)C(N)=O (stereo not given) | 96.7% (inactive)
Cc1nc2ccccc2c(/C=C/c2ccc(Br)cc2)c1C(=O)/C=C/c1ccccc1 | 14.8% (inactive)
c1ccc2[nH]c(-c3ccc(-c4nccc5c4[nH]c4ccccc45)cc3)nc2c1 | 45.7% (inactive)
Cc1[nH]c(C(=O)Nc2ccc(C(N)=O)cc2OC(C)C)c(Cl)c1Cl | 100% (inactive)
C/C=C(/C)C(=O)O[C@@H]1CC(C)(C)CC2C34OC(=O)[C@@]21CC[C@@]3(C)[C@]1(C)CCC2C(C)(C)C(=O)CC[C@]2(C)C1C[C@@H]4O (stereo not given in full) | 63.1% (inactive)
C=C(C[n+]1ccccc1)[C@@H]1CC[C@]2(C(=O)OC)CC[C@]3(C)[C@H](CC[C@@H]4[C@@]5(C)CCC(=O)C(C)(C)[C@@H]5CC[C@]43C)[C@@H]12 | 93.3% (inactive)
COC(=O)c1c(C(=O)OC)c2ccc3c4ncccc4ccc3n2c1C(=O)c1ccc(C)cc1 | 83.2% (inactive)
O=C1c2ccccc2-c2c1c1ccncc1c(=O)n2CCCn1ccnc1 | 56.3% (inactive)
O=C1Nc2ccccc2/C1=C/c1cccn1CCCCCCn1c2ccccc2c(=O)c2ccccc21 | 87.9% (inactive)
O=C(Nc1ccccc1CNc1nc(Nc2ccc(OCCN3CCCC3)cc2)ncc1Cl)NC1CCCCC1 | 85.4% (inactive)
CSc1nc(CC(C)C)c(C#N)c(=O)n1C | 80.7% (inactive)
CS(=O)(=O)Nc1cc(-c2ccc3ncnc(Nc4cccc(Cl)c4)c3c2)cnc1Cl | -13.4% (active)
N#Cc1c(-c2ccc(Cl)cc2)nc(NN=Cc2cccc(Cl)c2)nc1N1CCOCC1 | 81.9% (inactive)
CNC1=C([N+](=O)[O-])C(c2ccc(OC)cc2)C(C#N)=C(c2ccc[nH]2)O1 (stereo not given) | 106% (inactive)
